From the supplement of paper PMC11001985

Tests used:
Experiment in all cases: lysine labeling ratio R10:1 (500 µM / 50 µM probe), SILAC-ABPP in living cells; higher = lower intrinsic lysine reactivity toward the probe, active = 2 or less
Settings in all cases: HeLa; probe concentrations 500 vs 50 µM
[1] = biological target: ACLY (lysine site: K1080) (UniProt P53396)
Method in brief: (§1)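 Living SILAC light and heavy HeLa cells in PBS at room temperature were treated with an alkyne-tagged, disulfide-linked lysine probe at 50 µM or 500 µM, with forward and reverse label swaps. The mixed lysates were clicked to biotin-azide, digested with trypsin, captured on neutravidin, released with DTT, alkylated and run by LC-MS/MS on a TIMS-TOF Pro. R for each lysine is the filtered median high-probe/low-probe MS1 peptide ratio, taken again as the median over forward and reverse replicates. Any value above 20 is set to 20.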

ACLY (lysine site: K272) = ACLY (lysine site: K272) (UniProt P53396)
Method in brief: as §1

ACLY (lysine site: K780) = ACLY (lysine site: K780) (UniProt P53396)
Method in brief: as §1

ACLY (lysine site: K836) = ACLY (lysine site: K836) (UniProt P53396)
Method in brief: as §1

ACLY (lysine site: K968) = ACLY (lysine site: K968) (UniProt P53396)
Method in brief: as §1

ACLY (lysine site: K978) = ACLY (lysine site: K978) (UniProt P53396)
Method in brief: as §1

[2] = biological target: ADAM10 (lysine site: K273) (UniProt O14672)
Method in brief: as §1

[3] = biological target: ADAM10 (lysine site: K410) (UniProt O14672)
Method in brief: as §1

[4] = biological target: ADAM10 (lysine site: K601) (UniProt O14672)
Method in brief: as §1

[5] = biological target: BACE2 (lysine site: K299) (UniProt Q9Y5Z0)
Method in brief: as §1

BSG (lysine site: K264) = BSG (lysine site: K264) (UniProt P35613)
Method in brief: as §1

CALR (lysine site: K159) = CALR (lysine site: K159) (UniProt P27797)
Method in brief: as §1

CALR (lysine site: K360) = CALR (lysine site: K360) (UniProt P27797)
Method in brief: as §1

CALR (lysine site: K64) = CALR (lysine site: K64) (UniProt P27797)
Method in brief: as §1

CAV1 (lysine site: K47) = CAV1 (lysine site: K47) (UniProt Q03135)
Method in brief: as §1

CDC37 (lysine site: K60) = CDC37 (lysine site: K60) (UniProt Q16543)
Method in brief: as §1

[6] = biological target: CSDE1 (lysine site: K307) (UniProt O75534)
Method in brief: as §1

CSTB (lysine site: K91) = CSTB (lysine site: K91) (UniProt P04080)
Method in brief: as §1

[7] = biological target: DDX50 (lysine site: K271) (UniProt Q9BQ39)
Method in brief: as §1

[8] = biological target: DDX50 (lysine site: K432) (UniProt Q9BQ39)
Method in brief: as §1

GART (lysine site: K251) = GART (lysine site: K251) (UniProt P22102)
Method in brief: as §1

[9] = biological target: HNRNPF (lysine site: K224) (UniProt P52597)
Method in brief: as §1

[10] = biological target: HNRNPF (lysine site: K87) (UniProt P52597)
Method in brief: as §1

[11] = biological target: HNRNPF (lysine site: K98) (UniProt P52597)
Method in brief: as §1

[12] = biological target: HYOU1 (lysine site: K797) (UniProt Q9Y4L1)
Method in brief: as §1

[13] = biological target: ITIH2 (lysine site: K148) (UniProt P19823)
Method in brief: as §1

[14] = biological target: ITIH2 (lysine site: K150) (UniProt P19823)
Method in brief: as §1

[15] = biological target: ITIH2 (lysine site: K190) (UniProt P19823)
Method in brief: as §1

[16] = biological target: LMAN2 (lysine site: K303) (UniProt Q12907)
Method in brief: as §1

MDH2 (lysine site: K185) = MDH2 (lysine site: K185) (UniProt P40926)
Method in brief: as §1

[17] = biological target: NCR3LG1 (lysine site: K101) (UniProt Q68D85)
Method in brief: as §1

[18] = biological target: NECTIN2 (lysine site: K97) (UniProt Q92692)
Method in brief: as §1

PHB (lysine site: K240) = PHB (lysine site: K240) (UniProt P35232)
Method in brief: as §1

[19] = biological target: PODXL (lysine site: K385) (UniProt O00592)
Method in brief: as §1

[20] = biological target: PODXL (lysine site: K394) (UniProt O00592)
Method in brief: as §1

[21] = biological target: PODXL (lysine site: K418) (UniProt O00592)
Method in brief: as §1

[22] = biological target: PODXL (lysine site: K422) (UniProt O00592)
Method in brief: as §1

[23] = biological target: PODXL (lysine site: K444) (UniProt O00592)
Method in brief: as §1

[24] = biological target: PSMD6 (lysine site: K130) (UniProt Q15008)
Method in brief: as §1

[25] = biological target: PSMD6 (lysine site: K372) (UniProt Q15008)
Method in brief: as §1

[26] = biological target: PTPRK (lysine site: K227) (UniProt Q15262)
Method in brief: as §1

[27] = biological target: PTPRK (lysine site: K244) (UniProt Q15262)
Method in brief: as §1

[28] = biological target: PTPRK (lysine site: K262) (UniProt Q15262)
Method in brief: as §1

[29] = biological target: PTPRK (lysine site: K394) (UniProt Q15262)
Method in brief: as §1

[30] = biological target: PTPRK (lysine site: K397) (UniProt Q15262)
Method in brief: as §1

[31] = biological target: PTPRK (lysine site: K722) (UniProt Q15262)
Method in brief: as §1

[32] = biological target: SACM1L (lysine site: K483) (UniProt Q9NTJ5)
Method in brief: as §1

[33] = biological target: SLC25A3 (lysine site: K218) (UniProt Q00325)
Method in brief: as §1

[34] = biological target: SLC25A3 (lysine site: K234) (UniProt Q00325)
Method in brief: as §1

[35] = biological target: SLC25A3 (lysine site: K252) (UniProt Q00325)
Method in brief: as §1

[36] = biological target: SLC25A3 (lysine site: K304) (UniProt Q00325)
Method in brief: as §1

[37] = biological target: SLC25A3 (lysine site: K313) (UniProt Q00325)
Method in brief: as §1

[38] = biological target: SNAP23 (lysine site: K64) (UniProt O00161)
Method in brief: as §1

[39] = biological target: TMED10 (lysine site: K145) (UniProt P49755)
Method in brief: as §1

TPBG (lysine site: K328) = TPBG (lysine site: K328) (UniProt Q13641)
Method in brief: as §1

TPBG (lysine site: K76) = TPBG (lysine site: K76) (UniProt Q13641)
Method in brief: as §1

[40] = biological target: TSPAN14 (lysine site: K132) (UniProt Q8NG11)
Method in brief: as §1

[41] = biological target: UniProt P08729 (lysine site: K273)
Method in brief: as §1

[42] = biological target: UniProt P08729 (lysine site: K296)
Method in brief: as §1

[43] = biological target: UniProt P08729 (lysine site: K326)
Method in brief: as §1

[44] = biological target: UniProt P08729 (lysine site: K331)
Method in brief: as §1

[45] = biological target: UniProt P08729 (lysine site: K353)
Method in brief: as §1

[46] = biological target: UniProt P08913 (lysine site: K190)
Method in brief: as §1

[47] = biological target: UniProt P50895 (lysine site: K482)
Method in brief: as §1

[48] = biological target: UniProt P50895 (lysine site: K531)
Method in brief: as §1

[49] = biological target: UniProt Q6ZS17 (lysine site: K71)
Method in brief: as §1

WLS (lysine site: K161) = WLS (lysine site: K161) (UniProt Q5T9L3)
Method in brief: as §1

WLS (lysine site: K168) = WLS (lysine site: K168) (UniProt Q5T9L3)
Method in brief: as §1

YWHAB (lysine site: K70) = YWHAB (lysine site: K70) (UniProt P31946)
Method in brief: as §1

YWHAZ (lysine site: K85) = YWHAZ (lysine site: K85) (UniProt P63104)
Method in brief: as §1

Measured: lysine labeling ratio R10:1

SNAP23 (lysine site: K64), sequence (O00161 whole entry): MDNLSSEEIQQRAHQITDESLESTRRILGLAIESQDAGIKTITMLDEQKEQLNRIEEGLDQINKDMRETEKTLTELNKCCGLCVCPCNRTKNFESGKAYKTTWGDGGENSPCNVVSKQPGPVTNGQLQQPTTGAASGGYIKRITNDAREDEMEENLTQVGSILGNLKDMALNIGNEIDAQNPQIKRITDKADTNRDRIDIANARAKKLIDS
MDH2 (lysine site: K185), sequence (P40926 whole entry): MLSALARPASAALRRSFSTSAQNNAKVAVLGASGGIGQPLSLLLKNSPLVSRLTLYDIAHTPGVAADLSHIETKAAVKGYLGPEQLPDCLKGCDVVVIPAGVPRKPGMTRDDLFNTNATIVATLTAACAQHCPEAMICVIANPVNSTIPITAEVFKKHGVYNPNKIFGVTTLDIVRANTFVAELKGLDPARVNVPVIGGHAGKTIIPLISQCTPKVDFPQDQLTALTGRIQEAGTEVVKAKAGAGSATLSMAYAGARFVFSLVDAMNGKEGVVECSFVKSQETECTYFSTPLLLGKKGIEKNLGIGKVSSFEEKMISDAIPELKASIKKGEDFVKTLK
LMAN2 (lysine site: K303), sequence (Q12907 whole entry): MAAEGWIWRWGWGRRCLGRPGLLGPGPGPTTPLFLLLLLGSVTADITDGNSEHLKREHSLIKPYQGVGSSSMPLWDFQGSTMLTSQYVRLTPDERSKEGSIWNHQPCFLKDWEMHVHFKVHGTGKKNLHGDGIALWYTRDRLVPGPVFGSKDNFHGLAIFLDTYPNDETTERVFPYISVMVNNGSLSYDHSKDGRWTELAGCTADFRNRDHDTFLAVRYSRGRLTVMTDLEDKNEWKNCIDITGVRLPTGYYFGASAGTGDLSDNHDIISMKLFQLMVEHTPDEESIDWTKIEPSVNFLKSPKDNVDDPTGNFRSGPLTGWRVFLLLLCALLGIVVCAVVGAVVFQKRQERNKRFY
UniProt P50895 (lysine site: K482), sequence (P50895 whole entry): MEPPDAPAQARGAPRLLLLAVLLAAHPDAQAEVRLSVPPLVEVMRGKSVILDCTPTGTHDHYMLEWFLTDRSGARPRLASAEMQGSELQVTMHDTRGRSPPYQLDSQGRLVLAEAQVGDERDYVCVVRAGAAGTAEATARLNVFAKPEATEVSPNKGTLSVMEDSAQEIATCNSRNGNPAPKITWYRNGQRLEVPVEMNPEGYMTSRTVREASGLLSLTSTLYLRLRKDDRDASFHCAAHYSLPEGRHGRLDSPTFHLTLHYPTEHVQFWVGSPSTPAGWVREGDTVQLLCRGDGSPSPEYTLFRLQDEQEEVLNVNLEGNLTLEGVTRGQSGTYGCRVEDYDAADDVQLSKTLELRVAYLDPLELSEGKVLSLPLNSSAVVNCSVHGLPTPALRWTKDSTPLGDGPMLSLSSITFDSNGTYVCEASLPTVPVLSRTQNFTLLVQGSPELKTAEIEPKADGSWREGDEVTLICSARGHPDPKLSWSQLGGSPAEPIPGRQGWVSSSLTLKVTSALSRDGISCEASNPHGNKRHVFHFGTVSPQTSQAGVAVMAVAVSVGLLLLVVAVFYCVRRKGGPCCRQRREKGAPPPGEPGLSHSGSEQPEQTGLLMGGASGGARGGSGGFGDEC
UniProt P50895 (lysine site: K531), sequence (P50895 whole entry): as above
UniProt P08729 (lysine site: K273), sequence (P08729 whole entry): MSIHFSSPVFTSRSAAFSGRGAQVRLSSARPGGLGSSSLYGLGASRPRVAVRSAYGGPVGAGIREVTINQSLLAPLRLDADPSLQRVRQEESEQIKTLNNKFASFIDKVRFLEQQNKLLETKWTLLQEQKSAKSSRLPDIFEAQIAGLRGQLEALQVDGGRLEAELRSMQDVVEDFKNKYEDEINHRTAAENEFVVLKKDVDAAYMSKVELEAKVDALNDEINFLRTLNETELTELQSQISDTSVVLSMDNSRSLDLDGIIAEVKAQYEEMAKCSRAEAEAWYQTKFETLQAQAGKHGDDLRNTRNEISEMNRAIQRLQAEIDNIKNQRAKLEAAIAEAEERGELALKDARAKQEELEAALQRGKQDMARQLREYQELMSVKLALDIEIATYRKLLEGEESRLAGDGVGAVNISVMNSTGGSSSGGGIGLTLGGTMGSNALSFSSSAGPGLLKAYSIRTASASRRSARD
UniProt P08729 (lysine site: K296), sequence (P08729 whole entry): as above
UniProt P08729 (lysine site: K326), sequence (P08729 whole entry): as above
UniProt P08729 (lysine site: K331), sequence (P08729 whole entry): as above
UniProt P08729 (lysine site: K353), sequence (P08729 whole entry): as above
ACLY (lysine site: K1080), sequence (P53396 whole entry): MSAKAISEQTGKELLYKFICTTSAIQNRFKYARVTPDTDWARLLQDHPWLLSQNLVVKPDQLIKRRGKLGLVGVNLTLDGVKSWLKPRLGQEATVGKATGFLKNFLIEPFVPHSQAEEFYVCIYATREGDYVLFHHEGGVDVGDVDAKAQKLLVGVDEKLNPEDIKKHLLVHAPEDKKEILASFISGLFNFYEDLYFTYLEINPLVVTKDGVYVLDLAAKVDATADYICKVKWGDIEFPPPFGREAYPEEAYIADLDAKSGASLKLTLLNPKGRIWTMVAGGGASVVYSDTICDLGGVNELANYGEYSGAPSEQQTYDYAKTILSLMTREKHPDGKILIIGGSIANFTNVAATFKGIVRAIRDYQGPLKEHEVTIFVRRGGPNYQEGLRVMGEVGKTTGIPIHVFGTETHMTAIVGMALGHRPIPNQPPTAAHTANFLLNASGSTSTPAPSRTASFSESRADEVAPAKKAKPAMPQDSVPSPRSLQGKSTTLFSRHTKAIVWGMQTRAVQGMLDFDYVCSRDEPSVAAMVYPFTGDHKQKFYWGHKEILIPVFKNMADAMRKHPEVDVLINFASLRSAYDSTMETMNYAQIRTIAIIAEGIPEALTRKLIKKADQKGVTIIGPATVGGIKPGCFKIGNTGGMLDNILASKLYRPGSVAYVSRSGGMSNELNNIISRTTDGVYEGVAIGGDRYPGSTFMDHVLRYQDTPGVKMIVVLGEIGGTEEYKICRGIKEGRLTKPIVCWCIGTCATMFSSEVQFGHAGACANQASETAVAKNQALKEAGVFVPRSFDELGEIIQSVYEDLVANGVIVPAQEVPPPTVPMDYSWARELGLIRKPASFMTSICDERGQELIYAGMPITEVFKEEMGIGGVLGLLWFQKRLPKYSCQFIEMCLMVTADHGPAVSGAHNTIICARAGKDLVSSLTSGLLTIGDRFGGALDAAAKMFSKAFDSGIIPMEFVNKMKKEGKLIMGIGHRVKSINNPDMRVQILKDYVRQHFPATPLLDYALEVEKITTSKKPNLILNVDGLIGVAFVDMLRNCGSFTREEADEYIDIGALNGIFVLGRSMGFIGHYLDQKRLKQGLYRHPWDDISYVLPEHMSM
ACLY (lysine site: K272), sequence (P53396 whole entry): as above
ACLY (lysine site: K780), sequence (P53396 whole entry): as above
ACLY (lysine site: K836), sequence (P53396 whole entry): as above
ACLY (lysine site: K968), sequence (P53396 whole entry): as above
ACLY (lysine site: K978), sequence (P53396 whole entry): as above
TMED10 (lysine site: K145), sequence (P49755 whole entry): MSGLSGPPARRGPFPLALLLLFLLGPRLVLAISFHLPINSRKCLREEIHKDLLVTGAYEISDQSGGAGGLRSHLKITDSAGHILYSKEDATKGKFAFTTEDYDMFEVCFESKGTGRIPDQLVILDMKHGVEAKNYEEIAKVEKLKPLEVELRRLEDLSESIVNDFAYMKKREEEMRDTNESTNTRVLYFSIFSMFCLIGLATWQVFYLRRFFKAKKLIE
PODXL (lysine site: K385), sequence (O00592 whole entry): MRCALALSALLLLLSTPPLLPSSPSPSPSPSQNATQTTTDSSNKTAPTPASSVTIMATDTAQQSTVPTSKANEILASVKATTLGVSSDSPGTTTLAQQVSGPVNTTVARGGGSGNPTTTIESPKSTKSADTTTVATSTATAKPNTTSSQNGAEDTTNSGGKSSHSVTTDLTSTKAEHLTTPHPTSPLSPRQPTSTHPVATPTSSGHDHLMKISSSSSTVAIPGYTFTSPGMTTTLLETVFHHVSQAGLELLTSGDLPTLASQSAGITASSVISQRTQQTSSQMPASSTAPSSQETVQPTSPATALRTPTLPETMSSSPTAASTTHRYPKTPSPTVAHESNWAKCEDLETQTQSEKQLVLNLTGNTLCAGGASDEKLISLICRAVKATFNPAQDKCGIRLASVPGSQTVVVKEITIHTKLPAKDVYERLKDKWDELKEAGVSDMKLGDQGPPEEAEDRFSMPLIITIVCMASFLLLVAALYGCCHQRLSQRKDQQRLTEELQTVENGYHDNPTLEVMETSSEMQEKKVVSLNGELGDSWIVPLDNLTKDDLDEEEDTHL
PODXL (lysine site: K394), sequence (O00592 whole entry): as above
PODXL (lysine site: K418), sequence (O00592 whole entry): as above
PODXL (lysine site: K422), sequence (O00592 whole entry): as above
PODXL (lysine site: K444), sequence (O00592 whole entry): as above
PHB (lysine site: K240), sequence (P35232 whole entry): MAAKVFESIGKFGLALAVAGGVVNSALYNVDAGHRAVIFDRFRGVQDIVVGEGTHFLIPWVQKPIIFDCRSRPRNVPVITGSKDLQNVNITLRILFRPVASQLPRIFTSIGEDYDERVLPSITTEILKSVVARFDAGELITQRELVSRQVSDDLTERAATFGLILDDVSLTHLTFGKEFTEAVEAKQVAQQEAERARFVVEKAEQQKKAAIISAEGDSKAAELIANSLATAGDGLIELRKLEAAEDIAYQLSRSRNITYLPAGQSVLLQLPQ
CSTB (lysine site: K91), sequence (P04080 whole entry): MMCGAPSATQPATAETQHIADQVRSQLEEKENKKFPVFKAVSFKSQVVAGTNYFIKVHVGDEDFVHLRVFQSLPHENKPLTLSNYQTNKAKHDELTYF

C#CCNC(=O)CCSSCCC(=O)NCCc1ccc(C=O)c(C=O)c1
inactive: [1] 6.28 | ACLY (lysine site: K272) 2.72 | ACLY (lysine site: K836) 3 | ACLY (lysine site: K968) 4.07 | ACLY (lysine site: K978) 2.77 | [2] 2.98 | BSG (lysine site: K264) 2.59 | CALR (lysine site: K360) 5.32 | CALR (lysine site: K64) 2.12 | CDC37 (lysine site: K60) 2.43 | CSTB (lysine site: K91) 4.21 | GART (lysine site: K251) 5.53 | [9] 6.19 | [10] 2.84 | [11] 3.88 | [12] 6.93 | [13] 3.03 | [14] 3.29 | [15] 4.46 | MDH2 (lysine site: K185) 3.9 | [17] 2.58 | [19] 9.63 | [21] 2.7 | [23] 2.06 | [26] 3.07 | [28] 4.25 | [29] 7.37 | [30] 3.52 | [31] 2.01 | [32] 4.06 | [35] 3.68 | [36] 4.79 | [37] 4.2 | [39] 4.28 | TPBG (lysine site: K76) 2.54 | [41] 3.39 | [42] 3.6 | [43] 5.31 | [44] 5.69 | [45] 9.28 | [46] 2.31 | [48] 2.47 | [49] 5.33 | WLS (lysine site: K161) 9.23 | WLS (lysine site: K168) 5.48 | YWHAB (lysine site: K70) 3.41 | YWHAZ (lysine site: K85) 3.38
active: ACLY (lysine site: K780) 1.27 | [3] 1.51 | [4] 0.81 | [5] 1.18 | CALR (lysine site: K159) 1.52 | CAV1 (lysine site: K47) 1.22 | [6] 1.59 | [7] 0.745 | [8] 1.99 | [16] 1.72 | [18] 0.864 | PHB (lysine site: K240) 1.3 | [20] 0.785 | [22] 0.841 | [24] 0.957 | [25] 0.563 | [27] 1.58 | [33] 0.82 | [34] 1.8 | [38] 1.47 | TPBG (lysine site: K328) 1.99 | [40] 0.603 | [47] 1.94
